± gives the standard deviation. Over roughly 3,000 sequences, “pre-steady-state target cleavage rate” has its median near 0.0079; the highest 2% begin near 0.2. This is one part of a sample in which the highest values are shown more often than they occur.
tested on: MILI (PIWIL2) piRISC loaded with piRNA #2 (26 nt); experiment: pre-steady-state target cleavage rate (min^-1); MIWI and MILI are mouse PIWI proteins and EfPiwi is from a freshwater sponge; tags in brackets are library labels; higher = faster piRNA-guided slicing of the target; conditions: guide: piRNA #2 5'p-UUAGGUAACCCAGUAGAUCCAGAGGA; auxiliary factor: 500 nM mouse GTSF1
Method: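 Cleave-'n-Seq: a library of target RNAs (target site embedded in constant flanks, ACAGCATTCCGCGTTAGTGATATCCG... 5' flank; DNA-blocked outside the site) at 0.1 nM was incubated with 1 nM active mouse MILI or MIWI piRISC (synthetic 5'-monophosphorylated piRNA guide) with or without 500 nM mouse GTSF1 at 33 °C for 1 min to 16 h. Uncleaved targets were sequenced and normalised to non-target controls, and the pooled three trials were fitted to a burst-and-steady-state model to give the pre-steady-state cleavage rate (min^-1; k3 is constrained to at most 1e-4). Sequence is the target site only; target names encode pairing extent (gX:gY) and contiguous / 1-mismatch / 2-mismatch / bulge geometry. Fits with R² ≤ 0 are excluded.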

| Sequence | pre-steady-state target cleavage rate |
| --- | --- |
| CUUAAGGACAGGAUCUACUGGGUUACCUAA | 0.0192 ± 0.013 |
| CUUAAGGAGUAGGAUCUACUGGGUUACCUAA | 0.00494 ± 0.0041 |
| CUUAAGCUGUGGUUCUACUGGGUUACCUAA | 0.0437 ± 0.014 |
| CUUAAGGAGGGGAUCUACUGGGUUACCUAA | 0.0293 ± 0.022 |
| CUUAUACUCUGGAUCUACUGGGUUACCUAA | 0.0651 ± 0.014 |
| CUUAACCACUGCAUCUACUGGGUUACCUAA | 0.0927 ± 0.018 |
| CUUAUCCUCUGGAACUACUGGGUUACGUAA | 0.197 ± 0.068 |
| CUUAUCCUCUGCGAUCUACUGGGUUACCUAA | 0.0876 ± 0.015 |
| CUUAAGGACUGGAUCUACGGGGUUACCUAA | 0.0466 ± 0.013 |
| CUUAUCCUCUGCAUCUACUGGGUUAGCUAA | 0.145 ± 0.054 |
| CUUAAGCUCUGGAUCUACUGGGUUCACCUAA | 0.0506 ± 0.017 |
| CUUAUCCUCUGGAUCUCCUGGGUUACCUAA | 0.459 ± 0.18 |
| CUUAACCUCUGGAUCUCCUGGGUUACCUAA | 0.213 ± 0.084 |
| CUUAACCUCUGGUUCUACUGGGUUUCCUAA | 1.67 ± 0.98 |
| CUUAUCCUCUAGAUCUACUGGGUUACCUAA | 0.224 ± 0.034 |
| CUUAAGCUCUGGUUCUACUGGGUUACCUUA | 0.126 ± 0.036 |
| CUUAAGCUCUGGAUCCACUGGGUUACCUAA | 0.0284 ± 0.0092 |
| CUUAAGCCUCUGGAUCUACUGGGUUACCUAA | 0.146 ± 0.043 |
| CUUAACCUCUGGACUACUGGGUUACCUAA | 0.156 ± 0.037 |
| CUUAUCCUCUGGAUCUACUGGGUUACGUAA | 0.0586 ± 0.014 |
| CUUAAGCUCUGUAUCUACUGGGUUACCUAA | 0.0444 ± 0.0099 |
| CUUAAGGUCUGGAACUUCUGGGUUACCUAA | 0.0253 ± 0.015 |
| CUUAUCCUCUGGAUGUACUGCGUUACCUAA | 0.0106 ± 0.0045 |
| CUUAAGGAGACCUAGUACUUGGUUACCUAA | < 0.0001 |

| Sequence | pre-steady-state target cleavage rate |
| --- | --- |
| CUUAUCCUCUGGAUGUACUGGGUUACGUAA | 0.0286 ± 0.0078 |
| CUUAAGCUCAGGAUCUACUGGGUAACCUAA | 0.0259 ± 0.0088 |
| CUUAACCUCUGGAGUCUACUGGGUUACCUAA | 0.135 ± 0.031 |
| CUUAAGGACUGGAUCUACAGGGUUACCAAA | 0.0404 ± 0.0091 |
| CUUAUCCUCUCGUUCUACUGGGUUACCUAA | 0.136 ± 0.021 |
| CUUAUCCUCUGGAUCUACUGGGGUUACCUAA | 0.0435 ± 0.012 |
| CUUAACCUCAGCAUCUACUGGGUUACCUAA | 0.111 ± 0.027 |
| CUUAUCCUCUGGGUCUACUGGGUUACCUAA | 0.206 ± 0.035 |
| CUUAUCCUCUGCAUCUACUGGGUUUCCUAA | 0.165 ± 0.071 |
| CUUAACCUCUGUAUCUACUGGGUUACCUAA | 0.071 ± 0.013 |
| CUUAUCCUCUGGUUCUACUGGGUUAGCUAA | 0.235 ± 0.069 |
| CUUAUCCUCUGGAUCUACUGGGUUACCUUA | 0.13 ± 0.026 |
| CUUAUCCUCUGGAUCUACUGGGUUAUCUAA | 0.0884 ± 0.015 |
| CUUAACCUCUGGUAGUACUGGGUUACCUAA | 0.078 ± 0.025 |
| CUUAAGGAGACCUACUACUGGGUUACACUAA | < 0.0001 |
| CUUAACCUCUGGAUCUACUGGGUUACCAUAA | 0.13 ± 0.03 |
| CUUAUCCUCUGGAUCUACUGGGUUCACCUAA | 0.0872 ± 0.017 |
| CUUAACCUCUCGGAUCUACUGGGUUACCUAA | 0.0634 ± 0.017 |
| CUUAACCUCUGGAUCUAUUGGGUUACCUAA | 0.0785 ± 0.023 |
| CUUAACCUCUGCAUCUACUGGGUUACCAAA | 0.173 ± 0.055 |
| CUUAACCUCUGCAUGUACUGGGUUACCUAA | 0.117 ± 0.016 |
| CUUAAGGAGUGGAUCUUCAGGGUUACCUAA | 0.0231 ± 0.0065 |
| CUUAUCCUCUGGAUCUACUGGGUUACCUCAA | 0.0973 ± 0.019 |
| CUUAUCCUCUGGCUCUACUGGGUUACCUAA | 1.12 ± 0.3 |
